Values joined by “and” are separate entries in the source; they are usually repeats but may differ in a detail not shown here. Identical values can stand only once. Results filed as inconclusive are left out. Entries that show only a call come without a potency. Active and inactive are the calls of the source. The call rests on the fitted dose curve; in most records, active means well fitted cell-killing curve with a large enough effect in the repeat runs; inconclusive means weak or mixed curves, or effect the other way; inactive means flat fitted curve, though single readings scatter. Peptide text beside a SMILES is read from it.
test: Nuclear factor erythroid 2-related factor 2/antioxidant responsive element (Nrf2/ARE) small molecule agonists: qHTS cell viability counter screen in human keratinocytes (AID 1919968); details: KeratinoSens HaCaT ARE cells viability, CellTiter-Fluor, 24 h; series mostly up to 92.4 µM; further: nearly all actives have a fitted effect of over 55% in size
Source text: U.S. Tox21 Program National Center for Advancing Translational Sciences [NCATS] Division of Preclinical Innovation [DPI] U.S. Environmental Protection Agency [EPA] National Institutes of Environmental Health Sciences [NIEHS] National Toxicology Program [NTP] U.S. Food and Drug Administration [FDA] Tox21 Assay Overview: Oxidative stress has been implicated in the pathogenesis of a variety of diseases ranging from cancer to neurodegeneration. The antioxidant response element (ARE) signaling pathway plays an important role in the amelioration of oxidative stress. The KeratinoSens (Givaudan, Switzerland) is an in vitro test method which quantifies luciferase induction as a measure of activation of Keap1-Nrf2-antioxidationt/electrophile response element (ARE) dependant pathway in HaCaT human keratinocytes stably transfected with a selectable plasmid. The KeratinoSens assay is a cell-based assay with a reporter cell line to detect potential skin sensitizers by their ability to induce the Nrf2/ARE-response. The activation of the report gene under culture conditions can be detected by ONE-Glo Luciferase Assay System (Promega, Madison, WI). This cell line has been used to screen the Tox21 10K compound library to identify agonists that induce oxidative stress. The cytotoxicity of the Tox21 compound library against the KS-ARE cell line was tested in parallel by measuring the cell viability using CellTiter- Fluor assay system (Promega, Madison, WI) in the same wells.
Tox21 Assay Protocol Summary: HaCaT derived cell line KeratinoSens were dispensed at 1,500 cells/5uL/well in 1536-well white wall/solid bottom plates using a Multidrop Combi (ThermoFisher Scientific, Waltham, MA) dispenser. After the assay plates were incubated at 37 C/5% CO2 for 5 h, 23 nL of compounds dissolved in DMSO, positive controls or DMSO only was transferred to the assay plate by a pintool workstation (Kalypsys, San Diego, CA). The plates were incubated at 37 C/5% CO2 for 23 h, followed by addition of 1uL/well of CellTiter-Fluor reagent into the assay plates using a Flying Reagent Dispenser (Aurora Discovery, San Diego, CA) for cell viability readout that measures cytotoxicity. After 1 h incubation at 37 C/5% CO2 the fluorescence intensity was measured using a ViewLux (PerkinElmer, Shelton, CT) plate reader.
Potency means the concentration at half of the fitted maximal effect.

SMILES	Potency
CCCCCCCCCCCCCO	inactive
C=C(C)OC(C)=O	inactive
CCCCN(CCCC)CCCC	inactive
CCOC(=O)c1ccc(O)cc1	inactive
O=C(/C=C/C=C/c1ccc2c(c1)OCO2)N1CCCCC1	inactive
CC(C)(C)[C@@H](O)[C@@H](Cc1ccc(Cl)cc1)n1cncn1	inactive
Cc1ncc(CO)c(CO)c1O	inactive
c1ccc2scnc2c1	inactive
COc1cc2c(c(OC)c1OC)-c1ccc(OC)c(=O)cc1[C@@H](NC(C)=O)CC2	inactive
Cc1cc(=O)[nH]c(C(C)C)n1	inactive
COc1ccccc1OCC(O)CO (stereo not given)	inactive
COC(=O)[C@H](Cc1ccccc1)NC(=O)[C@@H](N)CC(=O)O (H-Asp-Phe-OMe)	inactive
CCCCCCCCCCCCCC(=O)O	inactive
C[C@]12C=CC(=O)C=C1CC[C@H]1[C@@H]3C[C@@H](O)[C@](O)(C(=O)CO)[C@@]3(C)C[C@H](O)[C@@]12F	inactive
O=C(O)c1cc(C(=O)O)cc(S(=O)(=O)O)c1	inactive
CCCCCCCC(=O)O	inactive
OC[C@H]1O[C@H](O[C@]2(CCl)O[C@H](CCl)[C@@H](O)[C@@H]2O)[C@H](O)[C@@H](O)[C@H]1Cl	inactive
CCCCCCCCCCCC(=O)OC	inactive
COc1ccc([N+](=O)[O-])cc1N	inactive
Cc1cn([C@H]2C[C@H](N=[N+]=[N-])[C@@H](CO)O2)c(=O)[nH]c1=O	inactive

SMILES	Potency
COc1ccc(Nc2ccccc2)c(C)c1	inactive
C[C@H]1C[C@@H]2[C@H]([C@@H](O)C[C@@]3(C)[C@H]2CC[C@]3(O)C(=O)CO)[C@@]2(C)C=CC(=O)C=C12	inactive
C#C[C@]1(O)CC[C@H]2[C@@H]3CCc4cc(OC)ccc4[C@H]3CC[C@@]21C	inactive
COC(=O)c1ccccc1O	inactive
CS(=O)(=O)c1ccc([C@@H](O)[C@@H](CO)NC(=O)C(Cl)Cl)cc1	inactive
Cc1cc(CC(=O)O)n(C)c1C(=O)c1ccc(Cl)cc1	inactive
C/C=C/c1ccc(O)c(OC)c1	inactive
c1ccc2c(c1)ccc1ccccc12	inactive
CCN(CC)C(=S)SSC(=S)N(CC)CC	96.9 nM (active) and 99.2 nM (active) and 29.8 µM (active)
CCCCCCC(=O)O	inactive
CC(O)COCC(C)O (stereo not given)	inactive
FC(F)(F)c1ccc(Cl)c(Cl)c1	inactive
CC(C)=CCCC(C)CCO (stereo not given)	inactive
C#C[C@]1(O)CC[C@H]2[C@@H]3CCc4cc(O)ccc4[C@H]3CC[C@@]21C	inactive
Cc1ccccc1C(OCCN(C)C)c1ccccc1 (stereo not given)	inactive
CC(=O)OCCOC(C)=O	inactive
CC1(C)C(=O)N(Cl)C(=O)N1Cl	inactive
Cc1cccc(C)c1	inactive
CCCCC(CC)COC(=O)CS (stereo not given)	inactive
Cc1cccc(C(=O)O)c1	inactive

Source: PubChem BioAssay (Tox21)
